Screen size: about 37,000 compounds; about 2,800 (7.6%) were called active. Roughly 1% stayed inconclusive and do not appear here. The entries come from a sample that favours actives as a whole. Unmarked numbers belong to inactive results. Rule as the data show it: active = inhibition above about 80%; inconclusive = no clear call, values can overlap the other calls; inactive = below that.

The nature of this experiment: NOMO-1 AML cell viability reduction, primary screen, STK33 inhibitor project, CellTiter-Glo luminescence (AID 2330). As to conditions: NOMO-1 AML viability, 72 h, stronger effect = higher value, concentration not given here. (Cellular ATP, detected with luciferase, serves as a proxy for viable cell number.)
The inhibition is the relative decrease from the control value, in per cent. For the molecule `Cc1ccc(N(C(C)C(=O)Nc2ccc(F)c(Cl)c2)S(C)(=O)=O)cc1C` (centres undefined), the inhibition was 32.7%.

On to `Cc1ccc(S(=O)(=O)Nc2ccc3c(c2)C(=O)N([C@@H](C)CO)C[C@@H](C)[C@H](CN(C)Cc2ccc(C(=O)O)cc2)O3)cc1`, for which the inhibition is 2.99%.

`Cc1ccc(S(=O)(=O)N(C)C[C@H]2Oc3ccc(NC(=O)C4CC4)cc3C(=O)N([C@H](C)CO)C[C@H]2C)cc1`: the inhibition is 32.5%.

Consider `CC(C)NC(=O)N(C)C[C@H]1Oc2c(NS(C)(=O)=O)cccc2C(=O)N([C@@H](C)CO)C[C@H]1C`, for which the inhibition is 12.9%.

Regarding `C[C@@H]1CN([C@H](C)CO)C(=O)c2cccc(NC(=O)Nc3ccccc3)c2O[C@H]1CN(C)Cc1ccccc1`, the inhibition is 75.5%.

Consider `O=c1cc(CSc2nnnn2-c2ccccc2)[nH]c(=S)[nH]1`, for which the inhibition was 33.9%.

In the case of `C[C@@H]1CN([C@H](C)CO)C(=O)Cc2cc(NC(=O)Nc3ccccc3)ccc2O[C@H]1CN(C)Cc1ccc(Cl)c(Cl)c1`, the inhibition is 30.1%.

In the case of `C[C@H]1CN([C@@H](C)CO)C(=O)Cc2cc(NC(=O)CCCCCC(=O)Nc3ccccc3N)ccc2O[C@@H]1CN(C)Cc1ccncc1`, the inhibition was 19.5%.

As for `CCOC(=O)c1nnn2c1nc(N1CCN(c3ccccc3)CC1)c1ccccc12`, the inhibition is 101% (active).

`Cc1ccc2c(c1)CCCN2S(=O)(=O)c1cc(OCC(N)=O)c(C)cc1Cl`: the inhibition is 93.4% (active).

For the molecule `C[C@@H]1CN([C@@H](C)CO)C(=O)c2cc(NS(=O)(=O)c3cn(C)cn3)ccc2O[C@@H]1CN(C)Cc1ccc(C(=O)Nc2ccccc2N)cc1`, the inhibition is 5.34%.

With `C[C@H]1CN([C@@H](C)CO)C(=O)c2cc(NC(=O)Cn3cnnn3)ccc2O[C@@H]1CN(C)S(=O)(=O)c1cccs1`, the inhibition is -7.03%.

With `C[C@H]1CN([C@@H](C)CO)C(=O)c2cc(NC(=O)Nc3cccc4ccccc34)ccc2O[C@@H]1CN(C)C`, the inhibition is -2.04%.

Consider `COc1ccc(NC(=O)Nc2ccc3c(c2)C(=O)N([C@@H](C)CO)C[C@H](C)[C@@H](CN(C)Cc2ccc4c(c2)OCO4)O3)cc1`, for which the inhibition is 25%.

Take `CCn1c(SCC(=O)Nc2cc(Cl)ccc2OC)nnc1-c1ccc(Br)cc1`: the inhibition was 25%.

For the molecule `COc1ccc(OC)c(NC(=O)c2cnn(-c3ccccc3Cl)c2NC(=O)c2ccco2)c1`, the inhibition is 21.2%.

As for `C[C@@H]1CN([C@H](C)CO)C(=O)Cc2cc(NC(=O)CCN3CCOCC3)ccc2O[C@H]1CN(C)C`, the inhibition is 13.7%.

`O=C(O)C1CC=CCC1C(=O)Nc1ccc(C(=O)N2CCCCC2)c(Cl)c1` (centres undefined): the inhibition was 2.77%.

As for `Cc1ccc(S(=O)(=O)Nc2cccc3c2O[C@H](CN(C)C(=O)Nc2ccc(C(F)(F)F)cc2)[C@@H](C)CN([C@@H](C)CO)C3=O)cc1`, the inhibition was -0.901%.

With `COC(=O)c1c(NC(=O)COc2ccc(C(C)C)c(C)c2)sc2c1CCC2`, the inhibition was -13.1%.

Consider `Cc1noc(C)c1NC(=O)Nc1ccc2c(c1)C(=O)N([C@@H](C)CO)C[C@@H](C)[C@@H](CN(C)CC1CCCCC1)O2`, for which the inhibition was -6.14%.

As for `COc1ccc(S(=O)(=O)Nc2ccc3c(c2)C(=O)N([C@@H](C)CO)C[C@@H](C)[C@H](CN(C)S(=O)(=O)c2cccs2)O3)cc1`, the inhibition was -10.4%.

On to `CCn1c(=O)c2c(n3c(SCC(N)=O)nnc13)-c1ccccc1CC21CCCCC1`, for which the inhibition is 98.7% (active).

On to `COc1ccc(NC(=O)CN2CCN(S(=O)(=O)c3ccc4ccccc4c3)CC2)cc1`, for which the inhibition was 8.78%.

For the molecule `Cc1cc(=O)[nH]c(SCc2cn3c(C)cc(C)nc3n2)n1`, the inhibition was -6.02%.

With `CC(=O)Nc1ccc(NC(=O)CC2C(=O)Nc3ccccc3N2C(C)=O)cc1` (centres undefined), the inhibition is -5.07%.

As for `Cc1ccc(OCc2n[nH]c(=S)n2C2CCCCC2)c2c1CCC2`, the inhibition is 111% (active).

Take `Cc1ccc(C23CC4CC(CC(CN)(C4)C2)C3)cc1C`: the inhibition is 116% (active).

With `C[C@@H]1CN([C@@H](C)CO)C(=O)c2cccc(NC(=O)CCCCCC(=O)Nc3ccccc3N)c2O[C@H]1CN(C)C(=O)Nc1cccc2ccccc12`, the inhibition is 10.8%.

For `Cc1ccc(S(=O)(=O)N(C)C[C@H]2Oc3ccc(NC(=O)Cc4cn(C)c5ccccc45)cc3CC(=O)N([C@@H](C)CO)C[C@H]2C)cc1`, the inhibition was 15.7%.

With `Cc1cc(C(=O)Nc2cccc3c2O[C@@H](CN(C)Cc2ccncc2)[C@@H](C)CN([C@@H](C)CO)C3=O)n(C)n1`, the inhibition was 19.4%.

`O=C(CSc1nnc(-c2ccccc2Cl)n1-c1ccccc1)Nc1ccc([N+](=O)[O-])cc1`: the inhibition is 18.6%.

As to `CC(C)(C)c1ccc(OCC(=O)Nc2cccc(NC(=O)c3ccccc3)c2)cc1`, the inhibition was 25.3%.

`C[C@H](CO)N1C[C@H](C)[C@H](CN(C)C(=O)NC2CCCCC2)Oc2ccc(NC(=O)c3ccncc3)cc2CC1=O`: the inhibition was -3.17%.

For the molecule `COc1ccccc1NC(=O)CCC(=O)c1ccc(C)cc1`, the inhibition is 29.1%.

Regarding `CC(C)(C)c1ccc(-c2[nH]nc(NC(=O)c3ccccc3Cl)c2Br)cc1`, the inhibition is 123% (active).

With `COc1ccc(S(=O)(=O)Nc2cccc3c2O[C@@H](CN(C)Cc2ccc(-c4ccccc4)cc2)[C@H](C)CN([C@H](C)CO)C3=O)cc1`, the inhibition was 22.4%.

Consider `COc1ccc(NC(=O)Nc2ccc3c(c2)CC(=O)N([C@@H](C)CO)C[C@@H](C)[C@@H](CN(C)Cc2ccc(C(F)(F)F)cc2)O3)cc1`, for which the inhibition is 101% (active).

Regarding `CC(C)NC(=O)Nc1ccc2c(c1)CC(=O)N([C@H](C)CO)C[C@H](C)[C@H](CN(C)Cc1ccc3c(c1)OCO3)O2`, the inhibition was 14.7%.

For `Cc1noc(C)c1NC(=O)Nc1cccc2c1O[C@@H](CN(C)Cc1ccc3c(c1)OCO3)[C@@H](C)CN([C@@H](C)CO)C2=O`, the inhibition is 13.5%.

Take `C[C@H]1CN([C@@H](C)CO)C(=O)c2cc(NC(=O)Nc3ccc4c(c3)OCO4)ccc2O[C@H]1CN(C)S(=O)(=O)c1ccc(F)cc1`: the inhibition is 18.9%.

Regarding `CCOc1cc(S(=O)(=O)NC2CC(C)(C)NC(C)(C)C2)ccc1F`, the inhibition was -9.77%.

Regarding `C[C@@H]1CN([C@@H](C)CO)C(=O)c2cc(NS(=O)(=O)c3ccccc3)ccc2O[C@@H]1CN(C)Cc1ccc(C(=O)Nc2ccccc2N)cc1`, the inhibition is 110% (active).

Regarding `Cc1ccc(S(=O)(=O)Nc2ccc3c(c2)C(=O)N([C@@H](C)CO)C[C@@H](C)[C@H](CN(C)Cc2ccc(C(F)(F)F)cc2)O3)cc1`, the inhibition is 118% (active).

`C[C@H]1CN([C@@H](C)CO)C(=O)Cc2cc(NC(=O)C3CC3)ccc2O[C@H]1CN(C)S(=O)(=O)c1ccc(Cl)cc1`: the inhibition is 125% (active).

On to `COc1cc(C2OC(c3ccc(O)c(OC)c3)C(C)(O)C2C)ccc1O` (centres undefined), for which the inhibition was 119% (active).

`Cc1cc(=O)oc2cc(OCc3cccc(F)c3)ccc12`: the inhibition was 25.5%.

On to `Cc1ccc(S(=O)(=O)N(C)C[C@@H]2Oc3c(NC(=O)Nc4c(C)noc4C)cccc3C(=O)N([C@@H](C)CO)C[C@@H]2C)cc1`, for which the inhibition was 22.7%.

Consider `COc1ccc(OC)c(NC(=O)Cn2cc(C(=O)C3CC3)c3ccccc32)c1`, for which the inhibition is -2.38%.

`COc1ccc(C(C)=O)cc1CSc1nnc(-c2ccc(Br)cc2)n1-c1ccccc1`: the inhibition is 15.8%.

As to `C[C@@H]1CN([C@H](C)CO)C(=O)Cc2cc(NC(=O)Nc3ccc(C(F)(F)F)cc3)ccc2O[C@@H]1CN(C)S(=O)(=O)c1ccccc1`, the inhibition was 31.7%.

Regarding `C[C@@H]1CN([C@H](C)CO)C(=O)Cc2cc(NS(C)(=O)=O)ccc2O[C@H]1CN(C)S(=O)(=O)c1ccccc1`, the inhibition was -9.84%.

With `Cc1ccc(S(=O)(=O)Nc2ccc3c(c2)CC(=O)N([C@H](C)CO)C[C@@H](C)[C@H](CN(C)Cc2ccc(C(F)(F)F)cc2)O3)cc1`, the inhibition was 108% (active).

Take `C[C@@H]1CN([C@@H](C)CO)C(=O)c2cc(NC(=O)Cc3ccccc3)ccc2O[C@H]1CN(C)Cc1ccc(Cl)c(Cl)c1`: the inhibition is 54.8%.

For the molecule `COc1ccc(S(=O)(=O)Nc2ccc3c(c2)C(=O)N([C@H](C)CO)C[C@H](C)[C@H](CN(C)Cc2ccc(C(F)(F)F)cc2)O3)cc1`, the inhibition was 51.7%.

As for `NC(=O)CSc1nnc(-c2ccccc2F)n1-c1ccccc1`, the inhibition was 26.5%.

In the case of `CCOc1ccc(NC(=O)C2CC(=O)n3c(nc4ccccc43)N2)cc1` (centres undefined), the inhibition was 2.2%.

Regarding `C[C@H](CO)N1C[C@H](C)[C@@H](CN(C)Cc2ccc(Cl)c(Cl)c2)Oc2ccc(NS(=O)(=O)c3ccccc3)cc2C1=O`, the inhibition was 20.4%.

As to `Cc1noc(C)c1NC(=O)N(C)C[C@@H]1Oc2ccc(NS(C)(=O)=O)cc2C(=O)N([C@@H](C)CO)C[C@@H]1C`, the inhibition is -15.6%.

Turning to `O=C(OCC1OC(Oc2ccc(O)cc2COC(=O)C2(O)C(O)CCC(O)C2O)C(O)C(O)C1O)c1ccccc1` (centres undefined), the inhibition was 17%.

As for `C[C@@H]1CN([C@@H](C)CO)C(=O)c2cccc(N(C)C)c2O[C@H]1CN(C)S(=O)(=O)c1cccs1`, the inhibition is 22.8%.

Take `O=C(/C=C/c1ccccc1)NCCCCNCCCNC(=O)/C=C/c1ccccc1`: the inhibition was 11.1%.

Regarding `C[C@H]1CN([C@@H](C)CO)C(=O)c2cccc(NC(=O)CCCCCC(=O)Nc3ccccc3N)c2O[C@@H]1CN(C)CC1CCCCC1`, the inhibition was 139% (active).

As to `CCn1c(=O)cc(O)c2ccccc21`, the inhibition is 27.9%.

Take `O=C(NCc1ccco1)c1ccc2c(c1)C(=O)N(Cc1cccnc1)C2=O`: the inhibition was 20%.

In the case of `C[C@@H]1O[C@@H](O[C@H]2[C@@H](Oc3cc(O)c4c(c3)O[C@H](c3ccc(O)cc3)CC4=O)O[C@H](CO)[C@@H](O)[C@@H]2O)[C@H](O)[C@H](O)[C@H]1O`, the inhibition is -11.7%.

In the case of `C[C@H]1CN([C@@H](C)CO)C(=O)Cc2cc(NS(=O)(=O)c3ccc(Cl)cc3)ccc2O[C@@H]1CN(C)S(=O)(=O)c1ccccc1`, the inhibition is 48.5%.

In the case of `COc1ccc(NC(=O)Nc2ccc3c(c2)CC(=O)N([C@H](C)CO)C[C@H](C)[C@H](CN(C)S(=O)(=O)c2ccccc2)O3)cc1`, the inhibition is 57.6%.

Regarding `C[C@H]1CN([C@@H](C)CO)C(=O)Cc2cc(NC(=O)Cc3cn(C)c4ccccc34)ccc2O[C@@H]1CN(C)Cc1ccccc1`, the inhibition is 32.3%.

As for `Oc1c(Cl)cc(Cl)c(Cl)c1Cc1c(O)c(Cl)cc(Cl)c1Cl`, the inhibition was 107% (active).

In the case of `CC(C)CC(C(=O)Nc1cccc([N+](=O)[O-])c1)N1C(=O)c2ccccc2C1=O` (centres undefined), the inhibition was 26.9%.

For the molecule `CN1CCN(C(=O)CCc2nc(-c3ccc(Cl)cc3)no2)CC1`, the inhibition was -5.54%.

For `C[C@H]1CN([C@@H](C)CO)C(=O)Cc2cc(NC(=O)NC3CCCCC3)ccc2O[C@@H]1CN(C)Cc1ccc(Oc2ccccc2)cc1`, the inhibition was 94.9% (active).

For the molecule `Cc1cc(C(=O)Nc2cccc3c2O[C@@H](CN(C)C(=O)Nc2ccc4c(c2)OCO4)[C@H](C)CN([C@@H](C)CO)C3=O)n(C)n1`, the inhibition was 11.4%.

The record behind these values is PubChem BioAssay AID2330 (Broad Institute, 2010).
